Measured values published in article PMC7862700, “An all-to-all approach to the identification of sequence-specific readers for epigenetic DNA modifications on cytosine”.

Key:
Test in all cases: DAPPL (digital affinity profiling via proximity ligation, sequencing); 10 mM Tris-HCl pH 7.5, 50 mM NaCl, 1 mM DTT, 4% glycerol, room temperature, 30 min; GST-TFs on glutathione beads, 16-mer random dsDNA library, 0.1% formaldehyde crosslink after washing; high values mean tight binding
FEV = target: T1, FEV (Homo sapiens, UniProt Q99581 1-238); details: protein: recombinant; tags: N-terminal GST; dsDNA, one strand shown
T1 sequence: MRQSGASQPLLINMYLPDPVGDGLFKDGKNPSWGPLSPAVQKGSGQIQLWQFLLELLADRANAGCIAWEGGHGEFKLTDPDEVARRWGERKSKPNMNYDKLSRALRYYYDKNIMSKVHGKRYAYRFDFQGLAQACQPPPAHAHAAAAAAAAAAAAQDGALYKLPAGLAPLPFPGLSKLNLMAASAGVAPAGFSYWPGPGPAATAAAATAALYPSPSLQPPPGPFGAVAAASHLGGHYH
How it was run: (§1)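 Binding signal is each hexamer's read frequency for a factor divided by its frequency in the tag-only sample. The factors were GST-fused human transcription factors from yeast, captured on glutathione beads, DNA-barcoded and pooled with that sample. Pools were incubated with 200 nmole of a random double-stranded 16-mer DNA library in Tris/NaCl/DTT/glycerol buffer at room temperature for 30 min, then washed, crosslinked with 0.1% formaldehyde, proximity-ligated with BsaI/T4 ligase (1 h, 37 °C), PCR-amplified and sequenced on an Illumina NextSeq500.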

ETV5 = ETV5 (Homo sapiens, UniProt P41161 1-510); details: protein: recombinant; tags: N-terminal GST; dsDNA, one strand shown
ETV5, sequence (P41161 whole entry): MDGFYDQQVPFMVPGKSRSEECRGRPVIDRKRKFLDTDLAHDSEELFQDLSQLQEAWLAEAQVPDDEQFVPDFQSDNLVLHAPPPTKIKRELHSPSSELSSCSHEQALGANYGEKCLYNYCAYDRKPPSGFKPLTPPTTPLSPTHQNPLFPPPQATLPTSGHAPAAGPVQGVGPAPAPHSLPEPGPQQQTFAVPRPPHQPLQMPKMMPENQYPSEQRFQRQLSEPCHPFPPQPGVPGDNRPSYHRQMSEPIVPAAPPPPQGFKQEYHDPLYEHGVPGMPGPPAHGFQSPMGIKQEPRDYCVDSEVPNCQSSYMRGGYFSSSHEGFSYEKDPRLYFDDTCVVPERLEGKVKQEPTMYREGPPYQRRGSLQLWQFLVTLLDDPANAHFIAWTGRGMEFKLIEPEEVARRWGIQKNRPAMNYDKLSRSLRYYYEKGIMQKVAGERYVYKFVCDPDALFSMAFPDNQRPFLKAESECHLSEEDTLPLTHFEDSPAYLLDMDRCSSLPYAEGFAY
How it was run: as §1

HSF1 = HSF1 (Homo sapiens, UniProt Q00613 1-529); details: protein: recombinant; tags: N-terminal GST; chain copies: 3; dsDNA, one strand shown
HSF1, sequence (Q00613 whole entry): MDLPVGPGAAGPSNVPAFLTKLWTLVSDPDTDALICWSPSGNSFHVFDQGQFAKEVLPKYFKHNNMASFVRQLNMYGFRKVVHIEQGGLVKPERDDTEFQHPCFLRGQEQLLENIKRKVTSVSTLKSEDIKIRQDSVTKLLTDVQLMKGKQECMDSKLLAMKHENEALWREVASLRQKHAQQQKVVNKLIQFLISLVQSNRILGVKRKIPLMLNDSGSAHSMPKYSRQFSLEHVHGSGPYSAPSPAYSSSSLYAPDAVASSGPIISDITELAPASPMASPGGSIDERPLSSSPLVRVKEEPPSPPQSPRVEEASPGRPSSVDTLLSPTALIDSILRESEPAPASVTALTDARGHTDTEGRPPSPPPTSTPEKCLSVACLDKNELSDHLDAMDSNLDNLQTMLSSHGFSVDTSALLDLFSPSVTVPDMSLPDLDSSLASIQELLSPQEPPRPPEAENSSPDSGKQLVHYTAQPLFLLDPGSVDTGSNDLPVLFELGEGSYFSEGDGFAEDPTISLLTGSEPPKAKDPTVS
How it was run: as §1

SPIC = target: T2, SPIC (Homo sapiens, UniProt Q8N5J4 1-248); details: protein: recombinant; tags: N-terminal GST; dsDNA, one strand shown
T2 sequence: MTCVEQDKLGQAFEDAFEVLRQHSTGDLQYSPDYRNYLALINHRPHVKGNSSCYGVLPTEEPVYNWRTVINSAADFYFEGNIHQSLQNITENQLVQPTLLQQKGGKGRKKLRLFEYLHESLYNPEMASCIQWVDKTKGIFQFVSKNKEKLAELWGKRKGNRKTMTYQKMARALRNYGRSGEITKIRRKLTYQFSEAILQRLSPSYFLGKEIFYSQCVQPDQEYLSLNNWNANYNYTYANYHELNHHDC
How it was run: as §1

ELF4 = ELF4 (Homo sapiens, UniProt Q99607 1-663); details: protein: recombinant; tags: N-terminal GST; dsDNA, one strand shown
ELF4, sequence (Q99607 whole entry): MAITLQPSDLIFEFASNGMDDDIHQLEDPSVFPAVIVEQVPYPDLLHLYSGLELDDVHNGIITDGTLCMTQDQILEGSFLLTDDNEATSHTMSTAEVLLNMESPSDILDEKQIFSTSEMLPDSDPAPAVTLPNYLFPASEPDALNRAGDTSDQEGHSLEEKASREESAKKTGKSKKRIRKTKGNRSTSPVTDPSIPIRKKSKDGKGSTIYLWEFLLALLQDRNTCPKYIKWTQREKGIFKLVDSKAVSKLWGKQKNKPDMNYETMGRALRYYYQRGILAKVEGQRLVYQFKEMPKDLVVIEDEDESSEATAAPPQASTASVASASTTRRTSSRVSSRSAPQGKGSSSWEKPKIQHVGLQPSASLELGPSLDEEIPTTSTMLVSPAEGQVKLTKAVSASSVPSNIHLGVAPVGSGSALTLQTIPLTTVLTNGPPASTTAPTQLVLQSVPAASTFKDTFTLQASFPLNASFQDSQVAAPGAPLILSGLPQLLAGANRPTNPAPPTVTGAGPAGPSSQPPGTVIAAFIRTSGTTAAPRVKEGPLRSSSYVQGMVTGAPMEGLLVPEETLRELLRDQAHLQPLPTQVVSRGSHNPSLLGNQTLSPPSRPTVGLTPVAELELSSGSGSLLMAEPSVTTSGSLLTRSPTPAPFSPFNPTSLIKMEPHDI
How it was run: as §1

ELK4 = target: T3, ELK4 (Homo sapiens, UniProt P28324-2 1-405); details: protein: recombinant; tags: N-terminal GST; dsDNA, one strand shown
T3 sequence: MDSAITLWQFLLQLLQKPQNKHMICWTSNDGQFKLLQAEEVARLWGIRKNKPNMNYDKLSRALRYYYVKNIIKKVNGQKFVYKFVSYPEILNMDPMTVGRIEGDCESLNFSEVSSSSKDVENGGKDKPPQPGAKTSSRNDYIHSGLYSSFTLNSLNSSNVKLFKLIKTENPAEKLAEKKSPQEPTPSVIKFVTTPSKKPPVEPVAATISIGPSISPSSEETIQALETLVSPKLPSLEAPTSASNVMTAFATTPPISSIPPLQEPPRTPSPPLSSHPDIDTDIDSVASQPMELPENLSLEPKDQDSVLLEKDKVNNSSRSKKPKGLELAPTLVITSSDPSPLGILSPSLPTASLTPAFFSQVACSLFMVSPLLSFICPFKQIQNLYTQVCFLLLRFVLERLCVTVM
How it was run: as §1

ETV2 = target: T4, ETV2 (Homo sapiens, UniProt O00321 1-342); details: protein: recombinant; tags: N-terminal GST; dsDNA, one strand shown
T4 sequence: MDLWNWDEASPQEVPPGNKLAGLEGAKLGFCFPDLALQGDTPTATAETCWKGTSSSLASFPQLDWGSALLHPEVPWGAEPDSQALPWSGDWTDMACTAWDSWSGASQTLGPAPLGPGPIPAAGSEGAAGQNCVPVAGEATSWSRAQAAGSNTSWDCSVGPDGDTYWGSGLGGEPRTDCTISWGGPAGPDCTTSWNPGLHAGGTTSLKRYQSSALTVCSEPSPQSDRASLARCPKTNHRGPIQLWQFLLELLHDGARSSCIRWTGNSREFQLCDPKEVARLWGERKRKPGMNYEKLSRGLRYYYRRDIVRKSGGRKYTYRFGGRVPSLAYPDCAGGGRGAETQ
How it was run: as §1

ELF3 = target: T5, ELF3 (Homo sapiens, UniProt P78545 1-371); details: protein: recombinant; tags: N-terminal GST; dsDNA, one strand shown
T5 sequence: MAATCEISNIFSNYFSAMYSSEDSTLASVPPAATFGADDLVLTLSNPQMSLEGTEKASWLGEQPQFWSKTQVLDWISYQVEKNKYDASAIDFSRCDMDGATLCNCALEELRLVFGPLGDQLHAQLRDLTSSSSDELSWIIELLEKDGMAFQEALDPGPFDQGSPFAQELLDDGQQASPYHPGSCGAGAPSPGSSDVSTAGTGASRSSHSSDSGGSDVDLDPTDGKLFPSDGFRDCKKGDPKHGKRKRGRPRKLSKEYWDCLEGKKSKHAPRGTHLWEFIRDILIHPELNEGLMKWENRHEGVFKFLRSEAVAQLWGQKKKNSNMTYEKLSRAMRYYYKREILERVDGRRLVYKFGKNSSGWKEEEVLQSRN
How it was run: as §1

CRX = CRX (Homo sapiens, UniProt O43186 1-299); details: protein: recombinant; tags: N-terminal GST; dsDNA, one strand shown
CRX, sequence (O43186 whole entry): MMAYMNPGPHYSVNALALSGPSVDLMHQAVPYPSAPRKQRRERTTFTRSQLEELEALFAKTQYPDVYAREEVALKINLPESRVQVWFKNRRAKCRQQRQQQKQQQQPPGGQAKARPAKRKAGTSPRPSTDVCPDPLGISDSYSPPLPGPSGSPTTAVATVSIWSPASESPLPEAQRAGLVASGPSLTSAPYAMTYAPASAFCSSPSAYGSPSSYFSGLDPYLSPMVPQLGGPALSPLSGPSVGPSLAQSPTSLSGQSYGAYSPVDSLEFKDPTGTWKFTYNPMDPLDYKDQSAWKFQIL
How it was run: as §1

ETV1 = ETV1 (Homo sapiens, UniProt P50549 1-477); details: protein: recombinant; tags: N-terminal GST; dsDNA, one strand shown
ETV1, sequence (P50549 whole entry): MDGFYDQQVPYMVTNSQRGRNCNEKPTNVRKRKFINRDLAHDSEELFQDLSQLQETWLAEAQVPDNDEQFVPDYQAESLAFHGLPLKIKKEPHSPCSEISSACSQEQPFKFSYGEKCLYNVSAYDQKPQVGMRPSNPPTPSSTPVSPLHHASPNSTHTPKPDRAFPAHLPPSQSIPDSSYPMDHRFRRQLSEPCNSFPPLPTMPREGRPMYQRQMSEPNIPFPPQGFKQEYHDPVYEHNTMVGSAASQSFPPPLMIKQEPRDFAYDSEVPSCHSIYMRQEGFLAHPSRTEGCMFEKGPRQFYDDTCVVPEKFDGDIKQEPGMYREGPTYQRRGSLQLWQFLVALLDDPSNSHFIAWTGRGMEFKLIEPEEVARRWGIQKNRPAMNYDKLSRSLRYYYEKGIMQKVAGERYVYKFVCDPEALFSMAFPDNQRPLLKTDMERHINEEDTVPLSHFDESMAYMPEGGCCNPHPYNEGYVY
How it was run: as §1

ERF = target: T6, ERF (Homo sapiens, UniProt P50548 1-548); details: protein: recombinant; tags: N-terminal GST; dsDNA, one strand shown
T6 sequence: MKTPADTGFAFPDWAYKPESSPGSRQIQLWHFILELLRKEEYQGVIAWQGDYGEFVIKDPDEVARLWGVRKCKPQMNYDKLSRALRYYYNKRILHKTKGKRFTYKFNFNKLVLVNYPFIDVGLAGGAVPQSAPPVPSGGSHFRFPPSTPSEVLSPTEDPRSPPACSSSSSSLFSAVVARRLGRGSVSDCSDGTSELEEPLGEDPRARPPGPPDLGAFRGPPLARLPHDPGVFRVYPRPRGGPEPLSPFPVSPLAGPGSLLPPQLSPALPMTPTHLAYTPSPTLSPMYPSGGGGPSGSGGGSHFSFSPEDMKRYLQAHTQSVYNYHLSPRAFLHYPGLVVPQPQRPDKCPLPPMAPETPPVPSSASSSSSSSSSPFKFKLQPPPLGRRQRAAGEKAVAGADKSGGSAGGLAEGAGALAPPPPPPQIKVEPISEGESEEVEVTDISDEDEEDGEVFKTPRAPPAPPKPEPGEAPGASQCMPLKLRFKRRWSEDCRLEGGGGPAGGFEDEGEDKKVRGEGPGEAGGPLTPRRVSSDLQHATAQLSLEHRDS
How it was run: as §1

ETV3L = target: T7, ETV3L (Homo sapiens, UniProt Q6ZN32 1-361); details: protein: recombinant; tags: N-terminal GST; dsDNA, one strand shown
T7 sequence: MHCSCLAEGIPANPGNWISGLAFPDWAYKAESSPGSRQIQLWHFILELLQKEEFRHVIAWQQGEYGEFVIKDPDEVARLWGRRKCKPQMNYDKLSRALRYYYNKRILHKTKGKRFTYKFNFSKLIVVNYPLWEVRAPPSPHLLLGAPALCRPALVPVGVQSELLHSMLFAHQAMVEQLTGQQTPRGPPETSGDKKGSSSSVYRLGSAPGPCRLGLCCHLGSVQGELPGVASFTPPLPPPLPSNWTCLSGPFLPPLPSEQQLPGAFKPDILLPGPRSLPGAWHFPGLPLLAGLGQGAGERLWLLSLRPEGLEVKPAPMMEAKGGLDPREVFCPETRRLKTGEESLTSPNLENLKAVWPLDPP
How it was run: as §1

ETS2 = target: T8, ETS2 (Homo sapiens, UniProt P15036 1-469); details: protein: recombinant; tags: N-terminal GST; dsDNA, one strand shown
T8 sequence: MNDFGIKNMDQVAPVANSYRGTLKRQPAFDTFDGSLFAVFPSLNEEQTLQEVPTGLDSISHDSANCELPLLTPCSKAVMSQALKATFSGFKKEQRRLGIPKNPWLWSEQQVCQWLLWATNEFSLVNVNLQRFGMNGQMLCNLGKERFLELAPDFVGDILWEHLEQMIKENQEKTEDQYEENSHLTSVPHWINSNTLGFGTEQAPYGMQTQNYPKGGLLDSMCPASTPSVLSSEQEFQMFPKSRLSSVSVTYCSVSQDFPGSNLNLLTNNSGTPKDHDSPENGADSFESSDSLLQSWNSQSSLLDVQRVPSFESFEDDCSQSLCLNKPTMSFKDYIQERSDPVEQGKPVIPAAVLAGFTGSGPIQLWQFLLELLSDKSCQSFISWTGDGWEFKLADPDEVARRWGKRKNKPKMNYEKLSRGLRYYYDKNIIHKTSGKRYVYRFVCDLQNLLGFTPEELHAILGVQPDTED
How it was run: as §1

SPDEF = target: T9, SPDEF (Homo sapiens, UniProt O95238 1-335); details: protein: recombinant; tags: N-terminal GST; dsDNA, one strand shown
T9 sequence: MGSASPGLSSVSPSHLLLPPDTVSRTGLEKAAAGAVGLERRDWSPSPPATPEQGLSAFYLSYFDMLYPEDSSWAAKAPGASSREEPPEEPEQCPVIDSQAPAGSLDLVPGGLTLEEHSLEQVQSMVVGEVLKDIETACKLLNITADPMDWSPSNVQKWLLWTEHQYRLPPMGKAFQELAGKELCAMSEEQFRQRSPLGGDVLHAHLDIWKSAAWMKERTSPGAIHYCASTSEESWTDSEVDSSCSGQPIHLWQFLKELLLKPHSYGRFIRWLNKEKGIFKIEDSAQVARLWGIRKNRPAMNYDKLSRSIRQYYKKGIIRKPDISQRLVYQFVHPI
How it was run: as §1

ETV7 = target: T10, ETV7 (Homo sapiens, UniProt Q9Y603 1-341); details: protein: recombinant; tags: N-terminal GST; dsDNA, one strand shown
T10 sequence: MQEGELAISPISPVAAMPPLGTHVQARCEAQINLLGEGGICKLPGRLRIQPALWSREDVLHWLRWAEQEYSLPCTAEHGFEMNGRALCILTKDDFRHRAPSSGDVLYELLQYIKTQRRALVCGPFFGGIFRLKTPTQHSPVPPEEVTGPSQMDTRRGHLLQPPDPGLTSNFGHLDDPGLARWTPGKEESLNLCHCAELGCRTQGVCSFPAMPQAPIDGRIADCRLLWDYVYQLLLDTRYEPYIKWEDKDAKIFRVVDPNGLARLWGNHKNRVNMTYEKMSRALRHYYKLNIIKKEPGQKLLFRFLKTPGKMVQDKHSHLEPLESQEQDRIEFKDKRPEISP
How it was run: as §1

ELF5 = target: T11, ELF5 (Homo sapiens, UniProt Q9UKW6-2 1-255); details: protein: recombinant; tags: N-terminal GST; dsDNA, one strand shown
T11 sequence: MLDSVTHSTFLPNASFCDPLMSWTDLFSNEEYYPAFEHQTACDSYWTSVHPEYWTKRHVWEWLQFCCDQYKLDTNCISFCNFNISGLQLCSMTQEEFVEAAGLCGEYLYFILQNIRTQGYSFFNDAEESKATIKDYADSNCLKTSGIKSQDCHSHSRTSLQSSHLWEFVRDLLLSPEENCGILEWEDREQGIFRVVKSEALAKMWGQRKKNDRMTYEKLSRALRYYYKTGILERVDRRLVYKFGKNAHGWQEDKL
How it was run: as §1

ETV3 = target: T12, ETV3 (Homo sapiens, UniProt P41162-2 1-143); details: protein: recombinant; tags: N-terminal GST; dsDNA, one strand shown
T12 sequence: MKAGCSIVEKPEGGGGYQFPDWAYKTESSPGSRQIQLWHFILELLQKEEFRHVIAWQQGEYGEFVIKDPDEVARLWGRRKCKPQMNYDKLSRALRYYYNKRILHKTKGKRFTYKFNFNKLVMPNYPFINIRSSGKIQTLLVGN
How it was run: as §1

ETV6 = ETV6 (Homo sapiens, UniProt P41212 1-452); details: protein: recombinant; tags: N-terminal GST; dsDNA, one strand shown
ETV6, sequence (P41212 whole entry): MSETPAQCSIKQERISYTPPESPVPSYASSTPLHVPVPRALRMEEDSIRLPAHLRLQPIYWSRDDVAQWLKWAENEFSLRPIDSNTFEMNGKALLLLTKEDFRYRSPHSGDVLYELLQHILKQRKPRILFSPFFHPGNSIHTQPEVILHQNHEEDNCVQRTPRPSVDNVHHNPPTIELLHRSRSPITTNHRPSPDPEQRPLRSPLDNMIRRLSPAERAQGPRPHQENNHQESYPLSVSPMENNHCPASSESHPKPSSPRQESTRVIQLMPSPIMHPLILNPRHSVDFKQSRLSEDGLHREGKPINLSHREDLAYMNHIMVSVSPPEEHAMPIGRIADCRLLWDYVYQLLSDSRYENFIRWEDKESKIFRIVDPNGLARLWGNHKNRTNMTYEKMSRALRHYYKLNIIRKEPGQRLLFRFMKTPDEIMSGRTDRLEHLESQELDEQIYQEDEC
How it was run: as §1

TATGTG
binding signal (FEV): 1.08 fold enrichment (6-mer frequency, TF over GST control)
binding signal (ETV5): 1.13 fold enrichment (6-mer frequency, TF over GST control)
binding signal (HSF1): 1.01 fold enrichment (6-mer frequency, TF over GST control)
binding signal (SPIC): 1.22 fold enrichment (6-mer frequency, TF over GST control)
binding signal (ELF4): 1.13 fold enrichment (6-mer frequency, TF over GST control)
binding signal (ELK4): 1.17 fold enrichment (6-mer frequency, TF over GST control)
binding signal (ETV2): 1.06 fold enrichment (6-mer frequency, TF over GST control)
binding signal (ELF3): 1.16 fold enrichment (6-mer frequency, TF over GST control)
binding signal (CRX): 1.09 fold enrichment (6-mer frequency, TF over GST control)
binding signal (ETV1): 1.08 fold enrichment (6-mer frequency, TF over GST control)
binding signal (ERF): 1.07 fold enrichment (6-mer frequency, TF over GST control)
binding signal (ETV3L): 1.02 fold enrichment (6-mer frequency, TF over GST control)
binding signal (ETS2): 1.07 fold enrichment (6-mer frequency, TF over GST control)
binding signal (SPDEF): 1.09 fold enrichment (6-mer frequency, TF over GST control)
binding signal (ETV7): 1.04 fold enrichment (6-mer frequency, TF over GST control)
binding signal (ELF5): 1.01 fold enrichment (6-mer frequency, TF over GST control)
binding signal (ETV3): 1.09 fold enrichment (6-mer frequency, TF over GST control)
binding signal (ETV6): 1.07 fold enrichment (6-mer frequency, TF over GST control)
